In PubChem BioAssay (NCATS):
Records with an inconclusive call do not appear. Values without a mark were called inactive. Calls of active or inactive are those of the source. The call rests on the fitted dose curve; in most records, active means well fitted activation curve with a large enough effect; inconclusive means small, poorly fitted or top-dose-only effect, or another doubt; inactive means no such curve, though single readings can be large or run the other way.

Target: Rap guanine nucleotide exchange factor 3 (Homo sapiens) (UniProt O95398)
Assay: Counterscreen qHTS for agonist of cAMP-regulated guanine nucleotide exchange factor 3 (EPAC1) (AID 1645889); further: nearly all actives have a fitted effect of over 40% in size; on activation: % of control where 0% means no effect
Conditions: EPAC1 Rap1B-BODIPY-GDP exchange, fluorescence; series mostly up to 154 µM; activation: at the top concentration
Text: Assay Provider (PI): Xiaodong Cheng Ph.D. The University of Texas Medical Branch, […], TX MLPCN Grant: NS066510 In multi-cellular eukaryotic organisms, the effects of cAMP are transduced by two ubiquitously-expressed intracellular cAMP receptors, the classic protein kinase A/cAMP-dependent protein kinase (PKA/cAPK) and the more recently discovered exchange protein directly activated by cAMP/cAMP-regulated guanine nucleotide exchange factor (EPAC/cAMP-GEF). Both PKA and EPAC are ubiquitously expressed in all tissues, and an increase in intracellular cAMP levels will lead to the activation of both PKA and EPAC. Therefore, careful dissections of the individual role and relative contribution of EPAC and PKA within the overall cAMP signaling in various model systems are critical for further elucidating the mechanism of cAMP signaling. To date no EPAC-specific antagonists and agonist, as well as isoform-specific agonists have been reported, and developing EPAC-specific pharmacological probes to determine the physiological functions that EPAC play in the overall cAMP-mediated signaling remains a major challenge within the research field. Furthermore, identified regulators of EPAC may lead to new mechanism-based therapeutic strategies specifically targeting the EPAC / cAMP-signaling components as EPAC has been implicated to play important roles in major human pathological conditions such as diabetes, heart disease, and cancer. This qHTS will be used to screen the Molecular Libraries Small Molecule Repository (MLSMR) as a concentration-titration series using the NCGC unique quantitative screening (qHTS) platform to find activators for EPAC1. In addition, this assay will also be used as a counterscreen for the EPAC2 qHTS. This fluorescent based assay is developed and validated for EPAC1 that measures exchange using EPAC effector Rap1 complex with BODIPY-GDP, a GDP analog with a tethered fluorophores. Activators are identified by monitoring the change in fluorescence signal as the exchanged free BODIPY-GDP has a reduced fluorescence compared to Rap1-bound BODIPY-GDP. Increase in signal (activation) is the desired outcome for the EPAC1 agonist while no activity in this assay is desired for the EPAC2 agonist counterscreen. Reference: [1] de Rooij, J., Zwartkruis, F. J., Verheijen, M. H., Cool, R. H., Nijman, S. M., Wittinghofer, A., and Bos, J.L. (1998) Nature 396, 474-477. Kawasaki, H., Springett, G. M., Mochizuki, N., Toki, S., Nakaya, M., Matsuda, M., Housman, D. E., and Graybiel, A. M. (1998) Science 282, 2275-2279.
EPAC1 Counterscreen PROTOCOL TABLE SEQUENCE No. (e.g., 1, 2, 3, etc.); […] (e.g., Cells, Incubation, Reagent, etc.); VALUE and DESCRIPTION. 1. Reagent. 3 uL. [1x] 250 nM Rap1B-BODIPY-GDP, and 50 uM GDP. 2a. Compound. 23 nL. Control 6,572 uM cAMP (working concentration). 2b, 2c. Compound. 23 nL. Control activator and inhibitor; 234 - 30,000 uM cAMP and 16.4 - 10,000 uM. 2d. Compound. 46 nL. MLSMR follow-up library; 0.64 - 10,000 uM. 3. Time. 15 sec, 1000rpm. Centrifuge. 4. Time. 5 min. Incubation at room temperature. 5. Detector. Fluorescence. (Read 1), Ex/Em = 480 nm / 540 nm. 6. Time. 30 min. Incubation at room temperature. 7. Detector. Fluorescence. (Read 2), Ex/Em = 480 nm/ 540 nm. 8. Reagent. 1uL. Dispense either [4x] 10 uM cAMP or buffer. 9. Time. 15 sec, 1000 rpm. Centrifuge. 10. Time. 5 min. Incubation at room temperature. 11. Detector. Fluorescence. (Read 3), Ex/Em = 480 nm / 540 nm. 12. Time. 30 min. Incubation at room temperature. 13. Detector. Fluorescence. (Read 4), Ex/Em = 480 nm / 540 nm. NOTES (numbers refer to Sequence numbers above; values are from representative experiments) 1. Medium-binding black solid-bottom Greiner plates (789176-F). Dispense 3 uL of [1x] 250 nM Rap1B-BODIPY-GDP, and 50 uM GDP into columns 1 to 48. 2a. Control compound cAMP (6,572 uM, column 3, rows 1 to 32) single pin-transferred for a [final] of 50 uM. 2b. […]
Potency means the concentration at half of the fitted maximal effect.

First: C=CCOC(=O)C1=C(C)Nc2nnnn2C1c1cccs1 (stereo not given)
Second: COc1cccc(C2=NN(C(C)=O)C(c3cccs3)C2)c1 (stereo not given)
The “activation” value of the first is higher: 11.5% for the first, 7.07% for the second.

Going from `COc1cnc(-c2ccccn2)nc1Oc1c(C)cccc1C` to `CCSc1nc2ccccc2c(OCc2ccccc2Cl)c1C(=O)OC`, the “activation” value rises from -4.32% to 22.5%.

First: CCOC(=O)C1=C(C)N=C2SC=C(C)N2C1c1ccc(OC)cc1 (stereo not given)
Second: COc1ccc(N2CCN(C(=O)c3sc4nc(-c5ccc(F)cc5)cn4c3C)CC2)cc1
The “activation” value of the first is lower: 5.04% for the first, 11.1% for the second.

First: C=CCn1c(C)cc(C(=O)Cn2ncc(Cl)c(Cl)c2=O)c1C
Second: O=C(O)CN1C(=O)/C(=C\c2cccc(OCc3ccccc3F)c2)SC1=S
The “activation” value of the first is higher: 18.2% for the first, 4.24% for the second.

Compared with `Cc1nn(CCc2nn[nH]n2)c2nc(-c3ccc(C4CCCCC4)cc3)cc(C(F)(F)F)c12`, `CC1CCCCC1NC(=O)COC(=O)c1c2c(nc3ccccc13)/C(=C/c1ccco1)CC2` (stereo not given) is higher in “activation” value: -11.7% for the first, -5.22% for the second.

Compared with `Cc1cccc(NC(=S)NC(=O)/C=C/c2ccco2)c1`, `O=C(Nc1cccc(C(F)(F)F)c1)c1cccc(NS(=O)(=O)c2ccc(O)c(C(=O)O)c2)c1` is lower in “activation” value: 18.6% for the first, -14.5% for the second.

Going from `Cc1ccsc1C(=O)OCC(=O)NCCNC(=O)COC(=O)c1sccc1C` to `COCCNC(=O)CSc1nc2cc3c(cc2c(=O)n1CCCCCC(=O)NCc1ccc(OC)cc1)OCO3`, the “activation” value rises from 22.6% to 24.2%.

Compared with `COc1ccc(N2CCN(C(=O)c3noc4c3CCCCC4)CC2)cc1`, `Cc1ccc(S(=O)(=O)N2CCCCC2)cc1C(=O)NCCC1=CCCCC1` is lower in “activation” value: 8.71% for the first, 7.26% for the second.

First: C(=N\N1CCN(C(c2ccccc2)c2ccccc2)CC1)/c1ccc2c(c1)OCO2
Second: Cc1ccc(Cn2c(Cc3ccccc3)nc3ccccc32)cc1
The “activation” value of the first is lower: 1.84% for the first, 7.81% for the second.

First: Cc1cc(C)c2c(CN3CCCCC3)cc(=O)oc2c1
Second: COc1cc(CC(=O)Nc2ccccc2N2CCCCC2)cc(OC)c1OC
The “activation” value of the first is lower: 6.6% for the first, 23.2% for the second.

Going from `Cc1ccc(C(=O)ONc2ccc(N=NC(=O)c3ccccc3O)cc2)cc1` to `CCCOc1ccccc1Cn1c(=O)oc2ccccc21`, the “activation” value falls from 16.3% to 15.9%.

Going from `Clc1c(Cl)c(Cl)c2n[nH]nc2c1Cl` to `CCOc1c(O)ccc(/C=C2\SC(=S)NC2=O)c1[N+](=O)[O-]`, the “activation” value rises from -7.56% to 6.96%.

First: COc1ccc(/C=C/C(=O)NC2CCS(=O)(=O)C2)cc1 (stereo not given)
Second: NC(=O)c1sc(=S)n2c1[nH]c(=O)c1sccc12
The “activation” value of the first is lower: -10% for the first, 18% for the second.

First: N#Cc1c(/N=C/c2ccco2)sc2c1CCC2
Second: CCOC(=O)/C(C#N)=C/c1ccc(N2CCCCC2)cc1
The activation of the first is lower: 7.28% [at 30.8 µM] for the first, 18.2% [at 30.8 µM] for the second.

Compared with `O=C(O)c1cc(N/N=C/c2ccncc2)ccc1Cl`, `O=S(=O)(Nc1nccs1)c1ccc(NCc2cc(Br)cc(Br)c2O)cc1` is higher in activation: 24.2% [at 30.8 µM] for the first, 31.2% [at 30.8 µM] for the second.

Compared with `CCC(=O)N1CCc2cc(OC)c(OC)cc2C1COc1ccccc1OC` (stereo not given), `COc1ccc(C(=O)N2CCc3cc(OC)c(OC)cc3C2c2ccc(OC)c(OC)c2)cc1` (stereo not given) is higher in activation: 4.46% [at 30.8 µM] for the first, 15.1% [at 30.8 µM] for the second.

Compared with `O=C(CN1C(=O)N/C(=C\c2ccccc2OCc2ccc(C(=O)O)cc2)C1=O)Nc1ccccc1F`, `CCc1nc2c(OCCOc3ccc(F)cc3)cccn2c1N(C)C(=O)c1ccc(OC)cc1` is lower in activation: 19.6% [at 30.8 µM] for the first, 11.5% [at 30.8 µM] for the second.

Compared with `CCOc1ccc(NS(=O)(=O)c2cc3c(cc2C)N(C)CCO3)cc1`, `CCOc1nc(C)cc(C)c1S(=O)(=O)c1ccc(Cl)cc1` is lower in activation: 29.5% [at 30.8 µM] for the first, 9.26% [at 30.8 µM] for the second.

Going from `Cc1ccc2nc(-c3ccc(Cl)cc3)c(Cc3ccccc3C(F)(F)F)n2c1` to `CCCC[C@@H]1CNC(=O)C(=O)N1CCc1cccc(F)c1`, the activation rises from -0.77% [at 30.8 µM] to -0.443% [at 30.8 µM].

`COc1ccc(C(=O)COC(=O)CCN2C(=O)C3CC=CCC3C2=O)c(OC)c1` (stereo not given) was tested, and the activation was -0.565% [at 30.8 µM].

In the case of `CN1CCC/C1=C/C=C1\SC(=S)NC1=O`, the Potency is reported as 39.8 µM (active).
